A selection: hits, their analogues and other compounds. The true share with any hit is near 3%.
Tau fibril ThT – inhibitors of human tau fibril formation, thioflavin T binding; P10636; recombinant tau K18 P301L, heparin-induced fibrillization, ThT fluorescence; Potency, µM (titrated, usually from 57.4 µM), without a hit: at the highest dose activity, negative = inhibition, usual class: inhibitors; 2.1% of 270,000 active; AID 1460; further: potency means the concentration at half of the fitted maximal effect; nearly all actives have a fitted effect of over 55% in size
Target sequence (P10636 561-689 P618L limits assumed): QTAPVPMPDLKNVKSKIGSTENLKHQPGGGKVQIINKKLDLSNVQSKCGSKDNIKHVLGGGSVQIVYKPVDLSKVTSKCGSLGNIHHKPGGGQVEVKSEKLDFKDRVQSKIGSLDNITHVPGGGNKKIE
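Aggregation was driven by heparin (20 uM final) acting on recombinant tau […] bearing P301L in 100 mM sodium acetate pH 7; fibrils were detected with Thioflavin T.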
Tau fibril FP – blocks human tau fibril formation measured by polarization | P10636 | K18 P301L tau heparin fibrillization, Alexa594 FP, 6 h | Potency, µM (highest dose often 57.7 µM), without a hit: at the top dose activity, negative = inhibition, most hits filed as inhibitors | 0.39% of 280,000 active | AID 1468; further: potency means the concentration at half of the fitted maximal effect; nearly all actives have a fitted effect of over 55% in size
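Human tau K18 […] P301L fragment, 15 uM unlabeled plus 0.24 uM Alexa 594-labeled tau (final), with compound and 20 uM heparin in 100 mM sodium acetate pH 7; 6 hr at 37 C, then Alexa 594 FP read.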
KDM4E inh – inhibitors of human JMJD2E histone demethylase. B2RXH2. JMJD2E catalytic domain, FDH-coupled NADH fluorescence (FDH is formaldehyde dehydrogenase). Potency, µM (titrated, usually from 57.1 µM), without a hit: top-dose activity change, negative = inhibition, actives largely listed as inhibitors. 1.6% of 230,000 active; active means well fitted inhibition curve with a large enough effect, not every such curve was filed as active; inconclusive means small, poorly fitted or top-dose-only effect, or another doubt; inactive means no such curve, though single readings can be large or run the other way;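 further: potency means the concentration at half of the fitted maximal effect; 0% = wells with enzyme and -100% = buffer wells without enzyme; nearly all actives have a fitted effect of over 50% in size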
Target sequence (B2RXH2 1-337 limits assumed): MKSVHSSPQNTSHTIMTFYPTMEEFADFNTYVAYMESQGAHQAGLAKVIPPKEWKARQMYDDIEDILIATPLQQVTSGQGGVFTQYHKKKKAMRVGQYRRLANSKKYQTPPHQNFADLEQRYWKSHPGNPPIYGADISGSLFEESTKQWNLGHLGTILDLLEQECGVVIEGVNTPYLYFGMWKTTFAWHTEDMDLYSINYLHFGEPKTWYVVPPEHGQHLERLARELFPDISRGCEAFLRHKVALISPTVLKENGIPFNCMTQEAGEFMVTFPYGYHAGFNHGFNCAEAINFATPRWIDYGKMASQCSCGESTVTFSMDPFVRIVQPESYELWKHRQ
Tau fluor cs – counter-screen for tau fibril formation inhibitors; 0.93% of 280,000 active; tau K18 P301L Alexa594 fluorescence, heparin fibrillization; AID 1463; Potency, µM (series often up to 57.7 µM), inactives show top-dose activity change, negative = decrease; further: potency means the concentration at half of the fitted maximal effect; nearly all actives have a fitted effect of over 55% in size
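Human tau K18 P301L (15 uM unlabeled, 0.24 uM Alexa 594-labeled) in 100 mM sodium acetate pH 7 with 20 uM heparin, 6 hr at 37 C. ThT 30 uM added, 1 hr ambient; Alexa 594 FP and total fluorescence read at 555/632 nm.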
Coupling enz – inhibits coupling enzyme system, counter-screen for aldolase hits; coupling enzyme system counterscreen, AmpLite Red fluorescence; activity change, negative = inhibition, % at 58.2 µM, hits read low; 0.67% of 290,000 active; AID 2472; in the data active means activity change below about -30%
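Activity here indicates interference with the coupling reaction, not aldolase inhibition. Compounds at 57.5 uM final met coupling enzymes for 10 min at RT; substrate and AmpLite Red detection followed, with a 525/598 nm fluorescence read after 20 min.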
Numbers without * were called inactive; ! = not active in a repeat; [ ] = another dose, or the depositor's remark. Unless noted, the call rests on the fitted dose curve; in most records, active means well fitted curve in the direction sought with a large enough effect; inconclusive means small, poorly fitted or top-dose-only effect, or another doubt; inactive means no such curve, though single readings can be large; an effect the other way counts as inactive or inconclusive. Unless noted, on the % scale 0 is the no-effect control and ±100 the full control effect.

For Cn1c(N)c(C(=O)COC(=O)c2cc(-c3ccccc3)nc3ccccc23)c(=O)n(Cc2ccccc2)c1=O the results were Tau fibril ThT -1%, Tau fibril FP 14µM*, KDM4E inh inconclusive, Tau fluor cs inconclusive and Coupling enz 2.
For COc1ccc(-c2nc3c(c4c2C[C@H](c2ccccc2)OC4)CN(S(=O)(=O)c2ccc4c(c2)OCCN4C)CC3)c(C)c1 the results were Tau fibril ThT 4%[11.5 µM], Tau fibril FP 6%[11.6 µM], KDM4E inh -4%[11.4 µM], Tau fluor cs 3%[11.6 µM] and Coupling enz 0.
For Oc1[nH]c2ccccc2c1C=Nc1ccc2c(c1)OCO2 the results were Tau fibril ThT 7.9µM*, Tau fibril FP 12%, KDM4E inh -6%, Tau fluor cs inconclusive and Coupling enz -2.
CCOC(=O)C1=C(O)/C(=C/c2ccc(-c3ccccc3C(=O)O)o2)SC1=Nc1ccc(OC)cc1 was read as Tau fibril ThT 16µM*, Tau fibril FP 5%, KDM4E inh -14%, Tau fluor cs -7% and Coupling enz 2.
For CCOc1ccc(-c2nn(-c3ccccc3)cc2C2NC(=O)NC(C)=C2C(=O)OC(C)C)cc1 (stereo unspecified) the results were Tau fibril ThT inconclusive, Tau fibril FP -6% and Tau fluor cs -26%.
Screening Nc1ccc2nc3c(=O)n(CCc4ccccc4)c(=O)[nH]c3nc2c1 returned Tau fibril FP inconclusive, KDM4E inh 1.8µM*, Tau fluor cs inconclusive and Coupling enz -20.
`O=C(COc1cccc2cccnc12)N/N=C/c1ccc(O)cc1` gave Tau fibril ThT inconclusive, Tau fibril FP -3%, KDM4E inh -29%, Tau fluor cs -8% and Coupling enz 1.
For CCc1cccc(CC)c1-n1nnc2c(sc3nc(C)cc(C)c32)c1=O the results were Tau fibril ThT -3%, Tau fibril FP -2% and Tau fluor cs 0%.
CN(C)/C=C1/C=C(c2ccccc2)OC1=O was read as Tau fibril ThT 40µM*, Tau fibril FP inconclusive, KDM4E inh inconclusive, Tau fluor cs -23% and Coupling enz -1.
`Cc1nn(-c2ccccc2)c(N)c1C1(O)C(=O)N(C(C)C)c2ccccc21` (stereo unspecified) gave Tau fibril ThT -12%, Tau fibril FP -7%, KDM4E inh 2%, Tau fluor cs -13% and Coupling enz -5.
`COc1ccc(OC)c(NC(=O)/C=C/c2ccccc2[N+](=O)[O-])c1` gave Tau fibril ThT inconclusive, Tau fibril FP inconclusive, KDM4E inh -4%, Tau fluor cs inconclusive and Coupling enz -5.
Screening CCOC(=O)c1c(C)n(-c2ccc(C)cc2)c2c(C(C(C)=O)C(=O)O)c(Br)c(O)c(O)c12 (stereo unspecified) returned Tau fibril ThT inconclusive, Tau fibril FP inconclusive, KDM4E inh inconclusive, Tau fluor cs inconclusive and Coupling enz -34*.
For OC1OC[C@H](O)[C@H](O)[C@H]1O (stereo partly specified) the results were Coupling enz 0.
`Cc1ccccc1OCCSc1nc2ccc(NC(=O)c3ccccc3)cc2s1` gave Tau fibril ThT -2%, Tau fibril FP 11µM* and Tau fluor cs inconclusive.
COc1ccccc1-c1nnc(SCC(=O)c2ccc(Cl)cc2)n1-c1ccccc1 was read as Tau fibril ThT -13%, Tau fibril FP -5% and Tau fluor cs -17%.
Screening Cc1csc(N/N=C/c2ccc(O)c([N+](=O)[O-])c2)n1 returned Tau fibril ThT 5µM*, Tau fibril FP -2%, KDM4E inh -23%, Tau fluor cs inconclusive and Coupling enz -4.
`CC1CC=CC2C1C(=O)N(Cc1ccccc1)C2c1ccc(Br)cc1F` (stereo unspecified) gave Coupling enz 0.
`O=C(COC(=O)c1cn(-c2ccccc2)nc1-c1ccccc1)Nc1ncc(Cl)cc1Cl` gave Tau fibril ThT -4%, Tau fibril FP -8%, KDM4E inh inconclusive, Tau fluor cs inconclusive and Coupling enz -1.
